Most compounds without a hit are left out; they make up all but 21% or so of the library.
Cycloheximide cs: counter-screen for Shiga toxin inhibitors: cycloheximide protein synthesis inhibition; cell reporter, cycloheximide protein synthesis inhibition counterscreen; max response, %; 12% of 300,000 active; in the data active = max response mostly above about 13%, no sharp cut-off; inactive = mostly below about 14%; also: read at 38.3 µM for the half of the compounds with a filed dose; 0% is about no effect
Shiga inhibitor: inhibitors of Shiga toxin in Vero cells | Vero cells, Shiga toxin protein synthesis inhibition reporter | inhibition, % at 38.7 µM | AID 2315 | 9.2% of 290,000 active; in the data active = inhibition mostly above about 28%, no sharp cut-off; inactive = mostly below about 43%; also: 0% is about no effect
Pf growth 96h: P. falciparum growth inhibition at 96 hours. P. falciparum luciferase reporter growth, 96 h. Potency, µM (doses to about 28.7 µM), for the others: at the highest dose activity change, negative = inhibition, usual class: inhibitors. 6.9% of 320,000 active. AID 504834; also: potency is read from the fitted curve at half-maximal effect; % is scaled to controls: 0 for no effect and ±100 for the full control effect
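96 h incubation, 37 C, 5% CO2, of luciferase-reporter P. falciparum-infected RBCs (2% hematocrit, 0.05% parasitemia final) with test compounds; endpoint luminescence.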
Pf growth 48h: inhibits P. falciparum growth in the first generation, 48 h; P. falciparum luciferase growth in erythrocytes, 48 h; 5.9% of 310,000 active; Potency, µM (series often up to 28.7 µM), inactives show top-dose activity change, negative = inhibition, most hits filed as inhibitors; AID 504832; also: potency is read from the fitted curve at half-maximal effect; % is scaled to controls: 0 for no effect and ±100 for the full control effect
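Read-out is firefly luciferase luminescence from an integrated reporter in P. falciparum, so falling signal marks reduced parasite growth. Infected erythrocytes were at 2% hematocrit and 0.1% parasitemia (final) in Albumax-supplemented RPMI 1640.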
NS1 function inh: inhibitors of influenza NS1 protein function. Potency, µM (top dose mostly 46.1 µM), for inactives: at the top dose activity, positive = more growth. 0.4% of 270,000 active; calls by dose curve; also: potency is read from the fitted curve at half-maximal effect; actives are rising curves; nearly all actives have a fitted effect of over 50% in size
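S. cerevisiae expressing influenza A NS1, grown in glucose, washed, then diluted 1:100 into pH 6.0 -URA galactose medium with 23 nl compound. Growth recovery read as OD600; NS1-free strain serves as control.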
FBPA Giardia inh: inhibitors of Giardia lamblia fructose-1,6-bisphosphate aldolase. purified Giardia FBPA. Potency, µM (titrated, usually from 59.6 µM), without a hit: at the top dose activity, negative = inhibition, usual class: inhibitors. 0.71% of 290,000 active; also: potency is read from the fitted curve at half-maximal effect; % is scaled to controls: 0 for no effect and ±100 for the full control effect; nearly all actives have a fitted effect of over 55% in size
Target sequence (A8B2U2 whole entry, looked up): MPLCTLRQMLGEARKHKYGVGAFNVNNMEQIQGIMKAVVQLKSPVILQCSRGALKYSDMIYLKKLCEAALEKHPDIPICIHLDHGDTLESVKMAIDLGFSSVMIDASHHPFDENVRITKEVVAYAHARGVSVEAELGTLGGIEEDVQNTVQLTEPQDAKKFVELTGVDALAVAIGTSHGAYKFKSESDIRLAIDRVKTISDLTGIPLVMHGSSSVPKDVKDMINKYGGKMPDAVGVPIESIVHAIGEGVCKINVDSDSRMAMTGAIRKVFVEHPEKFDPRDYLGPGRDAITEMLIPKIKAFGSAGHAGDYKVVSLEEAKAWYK
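40 nM FBPA preincubated 10 min at RT with compound (up to 57.5 uM final), then substrate plus GAPDH/TPI/NAD/arsenate coupling and diaphorase/resazurin added. Fluorescence read after 20 min at RT, 525/598 nm.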
Active calls of the source: *; i = inactive; ? = inconclusive; / = no result shown; + = active, no number; [ ] = another dose, or the depositor's remark. Unless noted, calls follow the shape of the dose curve; as a rule, active = well fitted curve in the direction sought with a large enough effect; inconclusive = small, poorly fitted or top-dose-only effect, or another doubt; inactive = no such curve, though single readings can be large; an effect the other way counts as inactive or inconclusive.

SMILES	Cycloheximide cs	Shiga inhibitor	Pf growth 96h	Pf growth 48h	NS1 function inh	FBPA Giardia inh
COc1ccc(CCNC(=O)C(=O)NCCC2CCCCN2S(=O)(=O)c2ccccc2)cc1 (configuration not stated)	/	/	0.0%	14.7µM*	/	/
O=C(Cc1ccc2c(c1)CCCC2)Nc1ccc2ccccc2c1	43.4*	+	13.2%	29.4%	-10.9%	-19.4%
Cc1ccc(CN2CCN(Cc3cccc(-n4cccn4)c3)CC2CCO)cc1 (configuration not stated)	-3.0	26.1	-32.5%	-20.5%	-0.1%	0.9%
COc1ccc2c(c1)CCC1C2=NN(/C(C)=C\C(C)=O)C1c1ccc(F)cc1 (configuration not stated)	61.6*	60.1*	-10.6%	?	-11.3%	?
Cn1c2ccccc2c2cc(/C=N/NC(=O)c3ccccc3F)ccc21	41.1*	78.7*	?	?	-37.9%	-10.7%
O=Cc1cccn1-c1ccc2ccccc2c1	29.5*	42.1*	6.2%	59.3%	-1.9%	-2.9%
Oc1ccccc1-c1nc(NCc2ccccc2)c2ccccc2n1	-1.8	-5.2	?	?	4.9%	-1.9%
Cc1noc(C)c1CSCC(=O)N(C)CC(=O)Nc1ccccc1Br	/	/	17.6%	0.2%	/	/
COc1cccc(-c2nc(=S)c3c(n2Cc2ccco2)CCCC3)c1	0.7	-2.8	10.2%	?	0.0%	-4.4%
CS(=O)(=O)c1ccc(-c2nnn(CC(=O)N3CCCCC3)n2)cc1	1.0	-2.2	11.7µM*	1.9%	5.4%	10.2%
CCn1ccnc1C(O)(c1ccccc1)c1ccccc1	-3.7	/	71.9%	2.7%	-1.4%	-21.9%
Cc1cc(C)c(S(=O)(=O)N/N=C/c2ccc3c(c2)OCO3)c(C)c1	14.2*	22.1	-0.7%	-1.0%	-59.8%	-15.2%
Cc1ccc(OCC(=O)Oc2cccc(C)c2C)cc1	-1.0	/	11.7µM*	41.0%	-2.9%	-1.0%
Cc1nc(C)c(-c2csc(Nc3ccccn3)n2)s1	48.8*	112.4*	-8.7%	247.1%	-83.9%	-8.6%
NC(=O)c1cccc2ccccc12	-2.9	-5.3	31.5%	10.7%	2.8%	4.1%
Cc1cc(C(=O)COC(=O)c2ccc(NC(=O)CC#N)cc2)c(C)n1C1CC1	/	/	92.8%	43.7%	/	/
Cc1ccccc1OCCCn1c(CCNC(=O)C2CCCCC2)nc2ccccc21	7.2	29.4	/	/	/	/
O=C(NCc1ccccc1)c1ccccc1-c1nc2ccccc2[nH]1	7.9	-5.1	23.9%	32.4%	/	3.0%
CCOc1ccc(NC(=O)N[C@@H](Cc2ccccc2)C(=O)O)cc1	6.9	11.2	35.0%	13.9%	-4.3%	-7.4%
Cc1nn(-c2ccccc2)c(C)c1/C=N/NC(=O)c1cc(C2CC2)[nH]n1	13.9*	-0.9	?	-28.3%	7.5%	2.5%
CC(C)(C)c1cc(-c2ccccc2)n[nH]1	15.4*	33.7	27.2%	18.5%	-2.2%	3.8%
C[C@]12CCC[C@H](O1)[C@H]([C@@H](O)c1ccccc1)O2	/	/	10.6%	-10.8%	/	/
Cc1ccc(C(=O)NCc2ccccn2)c(Cl)c1	30.9*	62.8*	42.3%	31.5%	-8.1%	3.7%
C[C@@H]1COC(=O)O1	-0.9	4.6	/	/	/	0.2%
COc1cccc(CC(NC(C)=O)C(=O)NC2CCN(S(=O)(=O)c3ccc(NC(C)=O)cc3)CC2)c1OC (configuration not stated)	-3.8	-13.3	3.4%	-7.2%	7.9%	-2.3%
SMILES	Cycloheximide cs	Shiga inhibitor	Pf growth 96h	Pf growth 48h	NS1 function inh	FBPA Giardia inh
Cc1cccc(-n2nnnc2SCn2nnc3ccccc3c2=O)c1	23.0*	53.2	?	23.3%	?	-0.5%
O=C(NC1CC1)c1ccc(-c2nc3ccccc3s2)s1	23.5	38.0*	-13.8%	-7.9%	-116.1%	4.6%
CC(=O)C1=C(O)C(=O)N(c2ccc(Br)cn2)C1c1ccc(F)cc1 (configuration not stated)	37.5*	74.8*	16.3%	66.5%	2.7%	-8.2%
COc1ccc(S(=O)(=O)Nc2ccc(F)cc2)cc1N(C)S(=O)(=O)c1ccc(Cl)cc1	5.4	10.2	-20.2%	5.22µM*	5.1%	-4.1%
CNc1c([N+](=O)[O-])cnn1-c1ccc(Cl)cc1Cl	-1.5	-13.8	9.7%	0.0%	0.4%	-2.5%
CN(C)c1cccc(C(=O)NN2C(=O)NC3(CCCCC3)C2=O)c1	/	/	86.4%	73.4%	/	/
COc1ccc(-n2nc(C(=O)NCC(=O)NCC3CCCO3)c3ccccc3c2=O)cc1Cl (configuration not stated)	-3.4	-13.6	?	?	9.4%	-3.4%
CCOc1ccccc1N1CCN(Cc2c(C)n(C)n(-c3ccccc3)c2=O)CC1	-1.6	13.7	-10.9%	0.5%	0.4%	4.0%
Cc1cc(Nc2ccccc2)n(C(=O)c2ccc(Cl)cc2)n1	34.6*	71.7*	?	-14.5%	-30.1%	-2.6%
Cn1c(=O)c(/C=C/c2ccccc2)nc2ccccc21	34.2*	73.5*	-44.2%	106.4%	-10.2%	0.2%
CCOC(=O)N1CCN(CC(=O)N2CCC(C(N)=O)CC2)CC1	-0.9	-5.8	6.4%	12.5%	/	-0.1%
O=C(NCC1COc2ccccc2O1)c1cccs1 (configuration not stated)	39.5*	72.2*	43.5%	51.3%	-8.2%	16.2%
COc1ccc2nc3oc(C(=O)N4CCCCC4)cc3cc2c1	30.3*	75.5*	?	51.9%	-44.6%	-7.3%
O=C(N/C(=C\c1ccccc1)C(=O)N1CCCCC1)c1ccc(Br)o1	-4.4	-8.2	-17.1%	54.5%	-18.4%	/
O=C(/C=C/c1cccc([N+](=O)[O-])c1)c1ccc2c(c1)OCCO2	-1.3	-5.7	?	-18.5%	-8.3%	-0.4%
COc1ccc(S(=O)(=O)NNC(=O)c2ccc(-n3c(C)ccc3C)cc2)cc1	0.6	-14.1	?	?	0.3%	-8.2%
O=C(Nc1ccnn1C1CCN(C(=O)c2cccc(Cl)c2)CC1)C1CC1	24.3	-3.0	-22.7%	-6.1%	-4.3%	/
CCN1CCN(S(=O)(=O)c2ccc(Cl)c(C(=O)Nc3cc(Cl)ccc3N3CCOCC3)c2)CC1	-1.7	-2.5	13.1µM*	?	-6.1%	/
Cc1ccc(S(=O)(=O)N2CCCC2CNC(=O)c2ccc3c(c2)OCO3)cc1 (configuration not stated)	/	/	14.7µM*	?	/	/
C=CCc1cc(Cl)ccc1OCCNCCCOC	-3.9	-3.3	13.1µM*	-9.5%	-6.4%	-7.9%
COc1cc(O)c2c(c1)C(=O)c1cc(C)cc(O)c1C2=O	/	/	/	/	/	-7.1%
O=C(COc1ccc2c3c(c(=O)oc2c1)CCCC3)NCCCN1CCOCC1	-2.0	-3.2	4.2%	-13.1%	2.7%	0.3%
O=C(NC(=O)N1CCCc2ccccc21)c1ccccc1	8.3	-2.3	?	-14.4%	/	2.8%
Cc1ccccc1NC(=O)CC(=O)c1ccccc1	18.2*	22.3	-22.3%	31.6%	13.4%	9.9%
CCOc1ccc(C2C(C(=O)c3ccco3)=C(O)C(=O)N2Cc2cccnc2)cc1OC (configuration not stated)	10.2	20.9	-10.6%[5.75 µM]	0.9%	-15.4%	-24.0%
Cc1sc(NC(=O)Cc2ccc3c(c2)OCO3)nc1-c1ccc2c(c1)CCN2C(=O)c1cccc(F)c1	-1.1	2.9	6.57µM*	?	?	-0.9%
CC1CCN(CC(=O)c2cccs2)CC1	13.3*	36.7*	69.4%	38.8%	-0.2%	2.0%

Bioassay records from PubChem.
